“And” between values parts separate entries of the source, which are not always exact repeats. Equal entries are not always repeated. Inconclusive results are not listed. A call without a number means that no potency is given here. More than one record can exist for a structure, and the calls need not agree. The source made the active and inactive calls. Unless noted, calls come from the whole dose curve; as a rule, active = well fitted curve in the direction sought with a large enough effect in the repeat runs; inconclusive = weak or mixed curves; inactive = no such curve, though single readings can be large; an effect the other way counts as inactive or inconclusive.
Legend:
[1] = target: Luciferin 4-monooxygenase (Photinus pyralis) (UniProt P08659); assay: qHTS assay to identify small molecule inhibitors of firefly luciferase (AID 1224835); note: nearly all actives have a fitted effect of over 25% in size; note: potency is the fitted concentration of half-maximal effect
Summary of the method: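 Biochemical qHTS: compounds run as interplate titrations against purified firefly enzyme, with D-luciferin and ATP each at its KM concentration. Light output recorded by CCD imaging.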

[2] = qHTS assay to identify small molecule antagonists of the constitutive androstane receptor (CAR) signaling pathway - cell viability counter screen (AID 1224837); note: nearly all actives have a fitted effect of over 45% in size; note: potency is the fitted concentration of half-maximal effect
Summary of the method: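 Cytotoxicity counter-screen: CellTiter-Fluor fluorescence after 23 h compound exposure (15-point qHTS) in double-stable HepG2-CYP2B6-hCAR cells, with 50 nM CITCO added.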

[3] = target: Nuclear receptor subfamily 1 group I member 3 (Homo sapiens) (UniProt Q14994); assay: qHTS assay to identify small molecule antagonists of the constitutive androstane receptor (CAR) signaling pathway (AID 1224838);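 note: HepG2 cells stably expressing hCAR with CYP2B6 luciferase reporter stimulated by CITCO; nearly all actives have a fitted effect of over 40% in size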; note: potency is the fitted concentration of half-maximal effect
Summary of the method: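 Antagonism measured as luciferase signal (ONE-Glo, 30 min, room temperature) in CAR-stimulated cells: HepG2-CYP2B6-hCAR double-stable line exposed 24 hr at 37 C to compound in a 15-point series plus 50 nM CITCO.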

[4] = qHTS assay to identify small molecule antagonists of the estrogen related receptor signaling pathway with the pleiotropic PPARgamma coactivator (PGC) from Tox21 10K library - cell viability counter screen (AID 1224840; active = well fitted cell-killing curve with a large enough effect in the repeat runs, not every such curve was filed as active; note: nearly all actives have a fitted effect of over 40% in size; note: potency is the fitted concentration of half-maximal effect)
Summary of the method: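 Counter-screen for cytotoxicity: after 17.5 h compound exposure at 37 C, CellTiter-Fluor reagent added to PGC/ERR cells for 30 min and fluorescence read. Cells were seeded at 2,000 per well 6 h before dosing.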

[5] = qHTS assay to identify small molecule antagonists of the estrogen related receptor signaling pathway with the pleiotropic PPARgamma coactivator (PGC) from Tox21 10K library (AID 1224841; call rule not given here; note: actives are mostly falling curves and most rising ones were filed inactive; nearly all actives have a fitted effect of over 50% in size; note: potency is the fitted concentration of half-maximal effect)
Summary of the method: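 Luminescence (One-Glo, 30 min at room temperature) after 18 h compound treatment at 37 C of PGC/ERR reporter cells plated at 2,000 cells/well and settled 6 h beforehand.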

[6] = qHTS assay to identify small molecule agonists of the estrogen related receptor signaling pathway with the pleiotropic PPARgamma coactivator (PGC) from Tox21 10K library (AID 1224842); note: nearly all actives have a fitted effect of over 15% in size
Summary of the method: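 PGC/ERR reporter cell line, 2,000 cells per well, incubated 6 h at 37 C before 23 nL compound in DMSO was added. After 18 h at 37 C, One-Glo luminescence read following 30 min at room temperature.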

[7] = target: Thyrotropin receptor (Homo sapiens) (UniProt P16473); assay: qHTS assay to identify small molecule agonists of the thyroid stimulating hormone receptor (TSHR) signaling pathway (AID 1224843; calls by dose curve; note: nearly all actives have a fitted effect of over 45% in size; note: potency is the fitted concentration of half-maximal effect)
Summary of the method: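 HEK293/TSHR, 800 cells/well; cpd 30 min RT; add cAMP-d2 + anti-cAMP-cryptate, 1 h RT; fluorescence read on plate reader. 15-pt titration, n=3.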

[8] = qHTS assay to identify small molecule agonists of the hypoxia (HIF-1) signaling pathway - cell viability counter screen (AID 1224844; calls by dose curve; note: nearly all actives have a fitted effect of over 50% in size; note: potency is the fitted concentration of half-maximal effect)
Summary of the method: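 Cytotoxicity measured by CellTiter-Glo ATP luminescence in the wells also read for beta-lactamase signal. Cells were HRE-bla ME-180 (2,000/well, 0.5% dialyzed FBS), exposed to compounds for 17 h at 37C.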

[9] = qHTS assay to identify small molecule agonists of the hypoxia (HIF-1) signaling pathway (AID 1224846; active = well fitted activation curve with a large enough effect in the signal ratio in the repeat runs, not every such curve was filed as active; the % refers to the signal ratio)
Summary of the method: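 Compounds added to ME-180 cells carrying hypoxia-response-element beta-lactamase reporter (0.5% dialyzed FBS, 5 h preplating), 17 h at 37C; agonist activity detected by CCF4-AM B/G FRET read-out.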

[10] = qHTS assay to identify small molecule antagonists of the estrogen related receptor (ERR) signaling pathway from Tox21 library (AID 1224848); note: nearly all actives have a fitted effect of over 50% in size; note: potency is the fitted concentration of half-maximal effect
Summary of the method: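 Compounds dissolved in DMSO are pin-transferred onto ERR reporter cells (2,000 per well) that have settled for 6 h at 37 C. Plates then incubate 18 h at 37 C before ONE-Glo luciferase reagent and a luminescence read 30 min later.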

[11] = qHTS assay to identify small molecule agonists of the estrogen related receptor (ERR) signaling pathway from Tox21 library (AID 1224849; calls by dose curve; note: nearly all actives have a fitted effect of over 15% in size); conditions: ERR reporter cell line, ONE-Glo luciferase, 18 h; at 92.4 µM (top of the series) unless noted
Summary of the method: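 Luminescent agonist read-out (One-Glo, 30-minute room-temperature incubation) following 18-hour compound treatment at 37 C of the ERR cell line, which had been plated 6 hours before dosing.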

[12] = qHTS RealTime-Glo MT Cell Viability Assay in HepG2 cells - 24 hour (AID 1224867); note: nearly all actives have a fitted effect of over 50% in size; note: potency is the fitted concentration of half-maximal effect
Summary of the method: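 HepG2 cells were seeded at 600 cells/well together with NanoLuc luciferase and a cell-permeant prosubstrate, preincubated 5 h at 37 C/5% CO2, then pin-dosed with compounds in DMSO. Nonlytic luminescence from viable cells was read at each time point.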

[13] = qHTS RealTime-Glo MT Cell Viability Assay in HEK293 cells - 32 hour (AID 1224868); note: nearly all actives have a fitted effect of over 50% in size; note: potency is the fitted concentration of half-maximal effect
Summary of the method: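 HEK293 cells were seeded at 600 cells/well together with NanoLuc luciferase and cell-permeant prosubstrate, preincubated 5 h at 37 C/5% CO2, then given compound in DMSO by pintool. Luminescence from viable-cell prosubstrate reduction was read repeatedly over 40 h.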

[14] = A CellTox Green Cytotoxicity Assay to monitor cytotoxicity in HEK293 cells - 0 hour (AID 1224869); note: nearly all actives have a fitted effect of over 50% in size
Summary of the method: (§1)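 Fluorescence from a DNA-binding dye excluded by viable cells was measured repeatedly in the same HEK293 wells (600 cells/well) during continuous compound exposure at 37 C. Each assay gives one read point: 0, 8, 16, 24, 32 or 40 h.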

[15] = target: Nuclear receptor subfamily 1 group I member 3 (Homo sapiens) (UniProt Q14994); assay: qHTS assay to identify small molecule agonists of the constitutive androstane receptor (CAR) signaling pathway (AID 1224839); note: nearly all actives have a fitted effect of over 15% in size; note: potency is the fitted concentration of half-maximal effect;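 for activation: HepG2 cells stably carrying human CAR and a CYP2B6 luciferase reporter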
Summary of the method: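 HepG2-CYP2B6-hCAR cells, 2500/well, 4 h pre-incubation; compounds 15 conc.; PK11195 0.75 uM final; 24 h, 37 C/5% CO2; ONE-Glo luciferase read.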

[16] = qHTS RealTime-Glo MT Cell Viability Assay in HepG2 cells - 40 hour (AID 1224870); note: nearly all actives have a fitted effect of over 50% in size; note: potency is the fitted concentration of half-maximal effect
Summary of the method: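 HepG2 cells (600/well) mixed with RealTime-Glo MT reagent, settled 5 h at 37 C/5% CO2 before compound addition. Nonlytic NanoLuc luminescence from viable-cell prosubstrate reduction read repeatedly during 40 h treatment at 37 C.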

[17] = A CellTox Green Cytotoxicity Assay to monitor cytotoxicity in HEK293 cells - 40 hour (AID 1224871); note: nearly all actives have a fitted effect of over 45% in size; note: potency is the fitted concentration of half-maximal effect
Summary of the method: as §1

[18] = qHTS assay to identify small molecule agonists of the constitutive androstane receptor (CAR) signaling pathway - cell viability counter screen (AID 1224836); note: nearly all actives have a fitted effect of over 45% in size; note: potency is the fitted concentration of half-maximal effect
Summary of the method: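 HepG2-CYP2B6-hCAR, 2500 cells/well, 4 h pre-incubation; cpd 15 conc + PK11195 0.75 uM final; 23 h, 37 C/5% CO2; CellTiter-Fluor, fluorescence.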

[19] = qHTS assay to identify small molecule agonists of H2AX (AID 1224845; active = well fitted activation curve with a large enough effect in the signal ratio in the repeat runs, not every such curve was filed as active; the % refers to the signal ratio)
Summary of the method: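 Wild-type CHO-K1 cells, plated overnight, exposed 3hr at 37C to 15 concentrations (0.76% DMSO final). Lysed, then HTRF anti-pH2AX (S139) cryptate and anti-H2AX-d2 antibodies, 24 hr room temperature; 665/620 nm emission read.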

[20] = qHTS assay to identify small molecule agonists of H2AX - cell viability counter screen (AID 1224847; calls by dose curve; note: nearly all actives have a fitted effect of over 30% in size; note: potency is the fitted concentration of half-maximal effect)
Summary of the method: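 Cells plated first: CHO-K1, 1000 per well in 10% FBS medium, incubated overnight at 37C. Then 15-point compound titration added (final DMSO 0.76%) for 3 hr. Finally CellTiter-Glo added and luminescence read.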

Thyrotropin receptor (Homo sapiens), sequence (P16473 whole entry, looked up): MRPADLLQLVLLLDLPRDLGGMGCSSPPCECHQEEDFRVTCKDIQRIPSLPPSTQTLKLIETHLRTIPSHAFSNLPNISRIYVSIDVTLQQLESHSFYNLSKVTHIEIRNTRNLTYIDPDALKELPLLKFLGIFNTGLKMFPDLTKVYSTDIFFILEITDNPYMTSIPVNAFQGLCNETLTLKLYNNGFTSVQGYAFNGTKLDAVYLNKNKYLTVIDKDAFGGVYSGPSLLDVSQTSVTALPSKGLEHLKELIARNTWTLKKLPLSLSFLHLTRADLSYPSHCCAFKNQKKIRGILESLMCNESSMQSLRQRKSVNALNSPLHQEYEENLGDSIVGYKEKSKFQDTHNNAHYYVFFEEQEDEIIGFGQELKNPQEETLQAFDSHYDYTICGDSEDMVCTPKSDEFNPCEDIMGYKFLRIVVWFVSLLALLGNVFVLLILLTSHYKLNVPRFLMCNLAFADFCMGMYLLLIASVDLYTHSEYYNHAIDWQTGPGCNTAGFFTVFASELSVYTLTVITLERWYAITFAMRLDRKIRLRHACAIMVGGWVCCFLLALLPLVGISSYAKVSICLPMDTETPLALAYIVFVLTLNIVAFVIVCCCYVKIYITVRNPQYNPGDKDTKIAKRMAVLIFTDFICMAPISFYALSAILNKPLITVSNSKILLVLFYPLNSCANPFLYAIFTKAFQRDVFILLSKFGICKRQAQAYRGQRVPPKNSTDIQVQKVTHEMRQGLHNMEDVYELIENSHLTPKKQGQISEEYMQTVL
Luciferin 4-monooxygenase (Photinus pyralis), sequence (P08659 whole entry, looked up): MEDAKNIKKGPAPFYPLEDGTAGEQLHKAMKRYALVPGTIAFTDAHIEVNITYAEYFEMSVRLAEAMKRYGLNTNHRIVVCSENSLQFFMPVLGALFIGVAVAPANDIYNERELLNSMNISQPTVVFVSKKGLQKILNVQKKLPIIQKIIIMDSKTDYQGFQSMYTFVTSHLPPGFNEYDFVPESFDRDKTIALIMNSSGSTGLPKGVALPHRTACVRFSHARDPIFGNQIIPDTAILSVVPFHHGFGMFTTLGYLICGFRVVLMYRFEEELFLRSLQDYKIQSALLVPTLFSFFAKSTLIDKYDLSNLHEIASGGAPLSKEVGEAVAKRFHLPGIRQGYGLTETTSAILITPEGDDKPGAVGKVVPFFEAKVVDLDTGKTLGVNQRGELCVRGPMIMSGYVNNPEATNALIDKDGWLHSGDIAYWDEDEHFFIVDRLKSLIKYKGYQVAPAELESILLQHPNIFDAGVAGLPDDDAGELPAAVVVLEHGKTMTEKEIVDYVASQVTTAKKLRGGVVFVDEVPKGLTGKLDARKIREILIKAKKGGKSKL
Nuclear receptor subfamily 1 group I member 3 (Homo sapiens), sequence (Q14994 whole entry, looked up): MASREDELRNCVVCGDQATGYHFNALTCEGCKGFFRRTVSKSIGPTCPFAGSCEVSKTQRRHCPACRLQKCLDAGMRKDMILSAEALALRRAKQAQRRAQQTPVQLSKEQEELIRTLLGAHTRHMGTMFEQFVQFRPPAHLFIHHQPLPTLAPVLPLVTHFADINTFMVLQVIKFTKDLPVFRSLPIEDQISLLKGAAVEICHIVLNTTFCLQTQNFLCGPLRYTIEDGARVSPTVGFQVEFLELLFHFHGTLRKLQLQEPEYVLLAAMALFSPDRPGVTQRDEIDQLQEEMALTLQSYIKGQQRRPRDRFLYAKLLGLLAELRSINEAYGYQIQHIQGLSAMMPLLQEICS

Row | SMILES | Potency [1] | Potency [2] | Potency [3] | Potency [4] | Potency [5] | Potency [6] | Potency [7] | Potency [8] | outcome [9] | Potency [10] | activity change, positive = activation [11] | Potency [12] | Potency [13] | Potency [14] | Potency [15] | Potency [16] | Potency [17] | Potency [18] | Potency [19] | Potency [20]
1 | OC(Cc1ccccc1Cl)(Cn1cncn1)C1(Cl)CC1 (stereo unspecified) | inactive | inactive | inactive | inactive | 54.5 µM (active) | inactive | inactive | inactive | inactive | 48.6 µM (active) | -38.2% (inactive) | inactive | 49000 nM (active) | inactive |  |  |  |  |  | 
2 | O=[N+]([O-])c1c2ccccc2cc2ccccc12 | 31.3 µM (active) |  | inactive | inactive | inactive |  | inactive |  |  | inactive |  | inactive | inactive | inactive | 21.4 µM (active) | inactive | 5.43 µM (active) |  |  | 
3 | NNC(=O)c1ccccc1 | inactive |  | inactive | inactive |  |  | inactive | inactive | inactive |  |  | inactive | inactive | inactive | 62.8 µM (active) | inactive | inactive | inactive | inactive | inactive
4 | O=C(O)c1cc[c]([Hg][Cl])cc1 | 5.03 µM (active) | 54.5 µM (active) |  | 13.7 µM (active) |  |  | 15.4 µM (active) | 54.9 µM (active) |  |  |  | 24.5 µM (active) |  | inactive | inactive | 24.5 µM (active) | 17.4 µM (active) |  |  | 
5 | CC(=O)OC1(c2ccccc2)CCN(CCc2ccccc2)CC1 | inactive |  | 8.84 µM (active) | inactive |  |  | inactive | inactive | inactive |  |  | inactive | 31600 nM (active) | inactive | inactive |  |  |  | inactive | 
6 | C[C@]12CC[C@H](O)C[C@H]1CC[C@@H]1[C@@H]2C[C@@H](O)[C@]2(C)[C@@H](C3=CC(=O)OC3)CC[C@]12O | inactive |  | 1.22 µM (active) |  | 3.86 µM (active) | inactive | inactive | 11 µM (active) |  | 3.06 µM (active) | -63.4% (active) | inactive | 692 nM (active) | inactive | inactive | inactive | inactive |  | inactive | inactive
7 | Oc1c(Cl)c(Cl)cc(Cl)c1Cl | 87 µM (active) | inactive | inactive |  | 53 µM (active) | inactive | inactive | inactive | inactive | 37.5 µM (active) | -59.9% (inactive) | inactive |  | inactive | inactive | inactive | 42.5 µM (active) |  | inactive | 87.3 µM (active)
8 | CN(C)[C@@H]1C(=O)C(C(N)=O)=C(O)[C@@]2(O)C(=O)C3=C(O)c4c(O)ccc(Cl)c4[C@@](C)(O)[C@H]3C[C@@H]12 | inactive |  |  | inactive |  |  | inactive | inactive | inactive |  |  | inactive |  | inactive |  | inactive | inactive |  | inactive | inactive
9 | CCc1nn(C)c(C(=O)NCc2ccc(C(C)(C)C)cc2)c1Cl | inactive | inactive | inactive |  | 0.0611 µM (active) | inactive |  |  |  | 0.0486 µM (active) | -58.3% (inactive) | inactive | 34.7 nM (active) | inactive | inactive | inactive |  |  | inactive | 56.6 µM (active)
10 | C[C@@H]1O[C@@H](O[C@@H]2C=C3CC[C@@H]4[C@H](CC[C@]5(C)[C@@H](c6ccc(=O)oc6)CC[C@]45O)[C@@]3(C)CC2)[C@H](O)[C@H](O)[C@H]1O | inactive |  | 0.0841 µM (active) |  | 0.0237 µM (active) | inactive |  | 0.0268 µM (active) | inactive | 0.0335 µM (active) | -58.9% [at 42.5 µM] (inactive) | inactive | 21.3 nM (active) | inactive | inactive | inactive |  | 0.119 µM (active) | inactive | 
11 | CCc1cc(C)cc(CC)c1-c1c(OC(=O)C(C)(C)C)n2n(c1=O)CCOCC2 | inactive |  |  | inactive | 8.63 µM (active) | inactive | inactive | inactive | inactive | inactive | -10% (inactive) | inactive | inactive | inactive |  | inactive | inactive | inactive | inactive | inactive
12 | CCC(C)c1cc([N+](=O)[O-])cc([N+](=O)[O-])c1OC(=O)C=C(C)C (stereo unspecified) | inactive | 61.1 µM (active) |  | 30.6 µM (active) |  |  |  | inactive |  |  |  | 49 µM (active) |  | inactive |  | 49 µM (active) | inactive | 61.1 µM (active) |  | 56.6 µM (active)
13 | CSCCCN=C=S | inactive |  |  | inactive | inactive | inactive | inactive |  |  | inactive | -13.5% (inactive) | inactive |  | inactive |  | inactive |  |  | inactive | inactive
14 | C[C@H]1O[C@@H](O[C@H]2[C@@H](O)C[C@H](O[C@H]3[C@@H](O)C[C@H](O[C@H]4CC[C@@]5(C)[C@H](CC[C@@H]6[C@@H]5CC[C@]5(C)[C@@H](C7=CC(=O)OC7)CC[C@]65O)C4)O[C@@H]3C)O[C@@H]2C)C[C@H](O)[C@@H]1O | inactive |  | 77.4 nM (active) and 422 nM (active) |  | 97.5 nM (active) and 168 nM (active) | inactive | inactive | 98.3 nM (active) and 190 nM (active) | inactive | inactive | -72.7% [at 42.5 µM] (inactive) and -65% [at 42.5 µM] (active) | inactive | 31.1 nM (active) and 95.2 nM (active) | inactive | inactive | inactive |  | 0.0975 µM (active) | inactive | inactive

Source: PubChem BioAssay (Tox21)
